Results taken from PubChem BioAssay (NCI).
The panel holds about 79,000 compounds, 15% with a hit somewhere; the sample as a whole holds those more often. Activity calls are given as the source filed them. No stated cut-off is given here; in the data, active means growth inhibition above about 70%; inactive means the rest.

How the values were obtained:
[1] = NCI Yeast Anticancer Drug Screen. Data for the rad50 strain (AID 155);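 further: 0% = growth of vehicle-only cultures of the same strain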; conditions: S. cerevisiae rad50 strain growth inhibition; at 50.0 µM; active compounds read high
Summary of the method: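 Yeast carrying a defined DNA repair defect were exposed to test compounds, and growth was compared with vehicle-treated controls to give percent inhibition.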

[2] = NCI Yeast Anticancer Drug Screen. Data for the mec2-1 strain (AID 157); conditions: S. cerevisiae mec2-1 strain, at 50.0 µM, active compounds read high
Summary of the method: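 Mutant yeast (mec2-1) grown with compound; growth inhibition relative to vehicle control reported.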

[3] = NCI Yeast Anticancer Drug Screen. Data for the sgs1 mgt1 strain (AID 161);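 further: 0% = growth of cultures given vehicle only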; conditions: S. cerevisiae sgs1 mgt1 strain, at 50.0 µM, active compounds read high
Summary of the method: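 This yeast growth screen uses a strain with defined DNA-repair lesions; compound-treated growth is compared with vehicle-treated growth.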

[4] = NCI Yeast Anticancer Drug Screen. Data for the cln2 rad14 strain (AID 165);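 further: 0% = growth equal to vehicle treated cultures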; conditions: S. cerevisiae cln2 rad14 strain, at 50.0 µM, active compounds read high
Summary of the method: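 Readout is yeast growth inhibition versus vehicle-treated controls, using a strain with cln2 and rad14 alterations exposed to compound.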

[5] = NCI Yeast Anticancer Drug Screen. Data for the bub3 strain (AID 167); conditions: S. cerevisiae bub3 mutant strain, at 50.0 µM, active compounds read high
Summary of the method: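 Compounds were applied to a genetically altered yeast strain carrying a cell-cycle control defect. Growth inhibition was scored against vehicle-treated controls.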

[6] = NCI Yeast Anticancer Drug Screen. Data for the mlh1 rad18 strain (AID 175); conditions: S. cerevisiae mlh1 rad18 strain growth inhibition; at 50.0 µM; active compounds read high
Summary of the method: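 Genetically defined yeast (DNA repair-deficient) exposed to compounds; growth inhibition determined relative to vehicle.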

| SMILES | growth inhibition [1] | growth inhibition [2] | growth inhibition [3] | growth inhibition [4] | growth inhibition [5] | growth inhibition [6] |
| --- | --- | --- | --- | --- | --- | --- |
| O=C(NC1CC1)C(Cl)Cl | -0.15% (inactive) | -25.1% (inactive) | 5.85% (inactive) | 11% (inactive) | -16.4% (inactive) | -1.15% (inactive) |
| CCCCCCCCCCC(O)[C@H]1CCC(C2CC[C@H]([C@H](O)CCCCCCCCCCC(O)CC3=CC(C)OC3=O)O2)O1 (stereo partly specified) | 2.15% (inactive) | -5.15% (inactive) | -13.3% (inactive) | -10.7% (inactive) | 0.85% (inactive) | 5.2% (inactive) |
| CN1CCC2(CC1)C(C#N)C(=O)NC(=O)C2C#N (stereo unspecified) | 19.8% (inactive) | 3% (inactive) | 11.7% (inactive) | 22.9% (inactive) | 9.05% (inactive) | 7.75% (inactive) |
| O=C(COc1cccc(Cl)c1)Nc1cccc(NC(=O)c2ccc(S(=O)(=O)F)cc2)c1 | 2.75% (inactive) | 5.95% (inactive) | -6.85% (inactive) | -17.2% (inactive) | -5.75% (inactive) | 9.2% (inactive) |
| Cc1ccc([Se][Se]c2ccc(C)cc2)cc1 | 55.5% (inactive) | 10.7% (inactive) | 35.6% (inactive) | 30.1% (inactive) | 41% (inactive) | 43% (inactive) |
| CCC1CN1CCC(=O)Nc1ccccc1 (stereo unspecified) | -2.8% (inactive) | -13.1% (inactive) | -14.2% (inactive) | -35.2% (inactive) | -17.6% (inactive) | 6.3% (inactive) |
| Nc1nnnn1CCO | -4.7% (inactive) | -13% (inactive) | -17% (inactive) | 6.4% (inactive) | -13.1% (inactive) | -13.1% (inactive) |
| CN1CC[CH2][Sn]([Cl])([Cl])[CH2]CC1 | -1.25% (inactive) | -5.9% (inactive) | 1.15% (inactive) | 1.3% (inactive) | -17.2% (inactive) | 13% (inactive) |
| COc1cc2c(cc1OC)C13CCN4C=C5CCOC6CC(=O)N2C1C6C5CC43 (stereo unspecified) | -25.4% (inactive) | -8.7% (inactive) | -12.7% (inactive) | 1.75% (inactive) | -60% (inactive) | 16.8% (inactive) |
| CCCCCC[n+]1noc(N)c1-c1ccc(-c2c(N)on[n+]2CCCCCC)cc1 | 17.6% (inactive) | -1.35% (inactive) | 26.1% (inactive) | 21.8% (inactive) | 16.2% (inactive) | 18.5% (inactive) |
| O=c1ccc(=O)[nH][nH]1.[Mn] | 2.05% (inactive) | 4.5% (inactive) | -13.6% (inactive) | 17.1% (inactive) | 7.2% (inactive) | -1.7% (inactive) |
| COC(N)=O | -15.6% (inactive) | -10.2% (inactive) | -16.9% (inactive) | -15.9% (inactive) | -2.6% (inactive) | -8.3% (inactive) |
| CS(=N)(=O)CCC(N)C(=O)O (stereo unspecified) (tested in a mixture with another compound) | 4.7% (inactive) | 21.2% (inactive) | -12.8% (inactive) | -1.95% (inactive) | 17.8% (inactive) | 2.1% (inactive) |
| ClCCN(CCCl)c1cc(Cl)ccc1Oc1ccccc1 | -35.8% (inactive) | -4.3% (inactive) | 1.25% (inactive) | -42% (inactive) | 18.9% (inactive) | -1.55% (inactive) |
| NNC(=O)c1ccccc1 | -1.8% (inactive) | -2.05% (inactive) | -11.8% (inactive) | -36% (inactive) | -1.25% (inactive) | -19% (inactive) |
| CCCCP(CCCC)CCCC | -10% (inactive) | 0.95% (inactive) | 4.15% (inactive) | 19.2% (inactive) | 51% (inactive) | 19.6% (inactive) |
| COC(=O)C1=CCCN(C)C1 | 0.15% (inactive) | -0.6% (inactive) | 10.2% (inactive) | -0.4% (inactive) | 2.15% (inactive) | 3.7% (inactive) |
| CC[C@@H](C)C(=O)O[C@H]1[C@H](O)[C@H]2[C@@H](CN3C[C@@H](C)CC[C@H]3[C@@]2(C)O)[C@@H]2C[C@]34O[C@]5(O)[C@@H](OC(=O)[C@@](C)(O)CC)CC[C@@]3(C)[C@@H]5[C@@H](OC(C)=O)[C@@H](OC(C)=O)[C@H]4[C@@]21O | 11.8% (inactive) | -15.3% (inactive) | 0.75% (inactive) | -4.3% (inactive) | 8.75% (inactive) | 7.35% (inactive) |

| SMILES | growth inhibition [1] | growth inhibition [2] | growth inhibition [3] | growth inhibition [4] | growth inhibition [5] | growth inhibition [6] |
| --- | --- | --- | --- | --- | --- | --- |
| C[C@]12CC[C@H](O)C=C1CC[C@@H]1[C@@H]2CC[C@]2(C)C(c3ccc(=O)oc3)CC[C@]12O (stereo partly specified) | -2.85% (inactive) | -12.9% (inactive) | 17.9% (inactive) | 10.9% (inactive) | 0.05% (inactive) | 8.75% (inactive) |
| C[C@@]1(C(=O)c2ccccc2)N(c2ccccc2)[C@@]1(C)C(=O)c1ccccc1 | 8.9% (inactive) | 8.3% (inactive) | 4.35% (inactive) | 21.8% (inactive) | 16.1% (inactive) | 32.4% (inactive) |
| N/C(=N/N=C/c1ccc(O)cc1)N[N+](=O)[O-] | -2.4% (inactive) | -29.6% (inactive) | -14.3% (inactive) | -31.5% (inactive) | -6.75% (inactive) | 9% (inactive) |
| Oc1ccc(CC2NCCc3cc(O)c(O)cc32)cc1O (stereo unspecified) | 17.5% (inactive) | -4.15% (inactive) | 26.3% (inactive) | 24.3% (inactive) | 26.4% (inactive) | 23.1% (inactive) |
| CCOC(=O)C12CCC(=O)C=C1CN(C)CC2 (stereo unspecified) | -2.25% (inactive) | 0.1% (inactive) | -3.3% (inactive) | -17.1% (inactive) | -13.2% (inactive) | 0.8% (inactive) |
| c1ccc(CCN2CCCCC2)nc1 | 2.55% (inactive) | -1.8% (inactive) | -0.15% (inactive) | -1.1% (inactive) | 13.3% (inactive) | -0.85% (inactive) |
| N.N.N.N.N.N.O=N[O-].[Br-].[Co+3].[Co+3].[OH3+].[OH3+] | 7.15% (inactive) | 9.25% (inactive) | -15.4% (inactive) | 15.9% (inactive) | 6.25% (inactive) | -7.9% (inactive) |
| C=C(C)[C@]12CC(C)C34OC(/C=C\C=C\CCCCCCCCC)(O[C@@H]1[C@@H]3[C@@H]1O[C@]1(CO)[C@@H](O)[C@]1(O)C(=O)C(C)=C[C@@H]41)O2 (stereo partly specified) | 74.4% (active) | 70% (active) | 84.9% (active) | 73% (active) | 73.1% (active) | 64.2% (inactive) |
| O=C(O)CCCC(=O)CCCC(=O)O | 0.3% (inactive) | 4.35% (inactive) | 22.9% (inactive) | 7.45% (inactive) | 24.6% (inactive) | 21.4% (inactive) |
| O=C1C=CC(=O)N1CO | 23.2% (inactive) | 19.2% (inactive) | 9% (inactive) | 6.4% (inactive) | 26.9% (inactive) | 9.25% (inactive) |
| Cc1nc2ccccc2c(=O)n1-c1ccccc1Br | 7.35% (inactive) | -13.7% (inactive) | -6.7% (inactive) | 12.4% (inactive) | 10.2% (inactive) | 2.2% (inactive) |
| CC(C)(C)NCC(COc1ccc([N+](=O)[O-])cc1)OP(c1ccccc1)c1ccccc1 (stereo unspecified) | 15.7% (inactive) | 6.25% (inactive) | 2.25% (inactive) | 23.6% (inactive) | 14.8% (inactive) | 21.3% (inactive) |
| CCCCOC(N)=O | -34.6% (inactive) | -11.6% (inactive) | 29.4% (inactive) | -19.9% (inactive) | 0.1% (inactive) | 0.3% (inactive) |
| COc1ccc2c(c1)[C@@]13CCCC[C@H]1[C@@H](C2)N(C)CC3=O | 41.5% (inactive) | 26.9% (inactive) | -14.3% (inactive) | 9.65% (inactive) | 3% (inactive) | -48% (inactive) |
| COC(C)C(O)(C(=O)OCC1=CCN2CCC(O)C12)C(C)(C)O (stereo unspecified) | 1.25% (inactive) | -5.35% (inactive) | 21.4% (inactive) | 5.4% (inactive) | 10.1% (inactive) | -52.4% (inactive) |
| CC1(C)CCC[N+]1(C)CCC(C(N)=O)(c1ccccc1)c1ccccc1 (stereo unspecified) | 12.7% (inactive) | 5.3% (inactive) | 6.6% (inactive) | 4.45% (inactive) | 8.8% (inactive) | 3.35% (inactive) |
| CC(C)(Br)[N+](=O)[O-] | 9% (inactive) | -3.55% (inactive) | 4.45% (inactive) | 10.2% (inactive) | 10.8% (inactive) | 1.8% (inactive) |
| Cc1cc(C)c(C(=O)O)c(C)c1.[Hg] | 99.6% (active) | 99.8% (active) | 99.7% (active) | 99.5% (active) | 99.7% (active) | 99.7% (active) |
